In PubChem BioAssay AID1159580 (chemical genetic matrix, 2015):
Hit rate of the full screen: of about 5,500 compounds, about 2,000 (36%) were called active. About 18% were inconclusive and are not listed. No stated cut-off is given here; in the data, active means normalized growth mostly below about 0.91 (no sharp cut-off); inconclusive means no clear call, values can overlap the other calls; inactive means mostly above about 0.92. The list shows a part of the results.

Assay: chemical genetic growth profiling, strain panel (AID 1159580);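 further: tested at 20 µM; growth read once vehicle control cultures reached saturation at 30 °C; 1 = growth at the plate median or of vehicle wells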
Conditions: S. cerevisiae deletion strains, growth OD
[1] = locus YAR019C, strain CDC15, stronger effect = lower value
[2] = locus YBL105C, strain PKC1, stronger effect = lower value
[3] = locus YBR135W, strain CKS1, stronger effect = lower value
[4] = locus YBR136W, strain MEC1, stronger effect = lower value
[5] = locus YBR160W, strain CDC28, stronger effect = lower value
[6] = locus YDL017W, strain CDC7, stronger effect = lower value
[7] = locus YDL028C, strain MPS1, stronger effect = lower value
[8] = locus YDL101C, strain DUN1, stronger effect = lower value
[9] = locus YDL108W, strain KIN28, stronger effect = lower value
[10] = locus YDL132W, strain cdc53, stronger effect = lower value
[11] = locus YDL214C, strain PRR2, stronger effect = lower value
[12] = locus YDR052C, strain DBF4, stronger effect = lower value
[13] = locus YDR054C, strain cdc34, stronger effect = lower value
[14] = locus YDR226W, strain ADK1, stronger effect = lower value
[15] = locus YDR477W, strain SNF1, stronger effect = lower value
[16] = locus YER123W, strain YCK3, stronger effect = lower value
[17] = locus YER133W, strain GLC7, stronger effect = lower value
[18] = locus YFL009W, strain cdc4, stronger effect = lower value
[19] = locus YFL029C, strain CAK1, stronger effect = lower value
[20] = locus YFR003C, strain YPI1, stronger effect = lower value
[21] = locus YFR019W, strain FAB1, stronger effect = lower value
[22] = locus YFR028C, strain CDC14, stronger effect = lower value
[23] = locus YGR040W, strain KSS1, stronger effect = lower value
[24] = locus YGR052W, strain FMP48, stronger effect = lower value
[25] = locus YGR092W, strain DBF2, stronger effect = lower value
[26] = locus YHR030C, strain SLT2, stronger effect = lower value
[27] = locus YHR079C, strain IRE1, stronger effect = lower value
[28] = locus YHR082C, strain KSP1, stronger effect = lower value
[29] = locus YHR205W, strain SCH9, stronger effect = lower value
[30] = locus YIL147C, strain SLN1, stronger effect = lower value
[31] = locus YJL095W, strain BCK1, stronger effect = lower value
[32] = locus YJL128C, strain PBS2, stronger effect = lower value
[33] = locus YJL157C, strain FAR1, stronger effect = lower value
[34] = locus YJR016C, strain ILV3, stronger effect = lower value
[35] = locus YJR066W, strain TOR1 (second series), stronger effect = lower value
[36] = locus YJR066W, strain TOR1, stronger effect = lower value
[37] = locus YKL048C, strain ELM1, stronger effect = lower value
[38] = locus YKL067W, strain YNK1, stronger effect = lower value
[39] = locus YKL101W, strain HSL1, stronger effect = lower value
[40] = locus YKL193C, strain SDS22, stronger effect = lower value
[41] = locus YKL203C, strain TOR2, stronger effect = lower value
[42] = locus YLR113W, strain HOG1, stronger effect = lower value
[43] = locus YLR133W, strain CKI1, stronger effect = lower value
[44] = locus YLR403W, strain SFP1, stronger effect = lower value
[45] = locus YML070W, strain DAK1, stronger effect = lower value
[46] = locus YMR001C, strain CDC5, stronger effect = lower value
[47] = locus YMR205C, strain PFK2 (second series), stronger effect = lower value
[48] = locus YMR277W, strain FCP1, stronger effect = lower value
[49] = locus YNL006W, strain LST8, stronger effect = lower value
[50] = locus YNL020C, strain ARK1, stronger effect = lower value
[51] = locus YNL161W, strain CBK1, stronger effect = lower value
[52] = locus YNL183C, strain NPR1, stronger effect = lower value
[53] = locus YNL207W, strain RIO2, stronger effect = lower value
[54] = locus YNL222W, strain SSU72, stronger effect = lower value
[55] = locus YNL307C, strain MCK1 (second series), stronger effect = lower value
[56] = locus YOL078W, strain AVO1, stronger effect = lower value
[57] = locus YOL136C, strain PFK27, stronger effect = lower value
[58] = locus YOR061W, strain CKA2, stronger effect = lower value
[59] = locus YOR119C, strain RIO1, stronger effect = lower value
[60] = locus YOR231W, strain MKK1, stronger effect = lower value
[61] = locus YOR329C, strain SCD5, stronger effect = lower value
[62] = locus YPL031C, strain PHO85, stronger effect = lower value
[63] = locus YPL153C, strain RAD53, stronger effect = lower value
[64] = locus YPL204W, strain HRR25, stronger effect = lower value
[65] = locus YPL209C, strain IPL1, stronger effect = lower value
[66] = locus YPL256C, strain CLN2, stronger effect = lower value
[67] = locus YPR025C, strain CCL1, stronger effect = lower value
[68] = locus YPR106W, strain ISR1, stronger effect = lower value
[69] = locus YPR111W, strain DBF20, stronger effect = lower value
[70] = strain NNK1, stronger effect = lower value
[71] = strain TSCII, stronger effect = lower value

Measured: normalized growth

COc1ccc(/C=C2/C(=O)Nc3ccccc32)cc1
inactive: [4] 0.894 | [5] 0.899 | [7] 0.896 | [11] 0.84 | [13] 0.917 | [15] 0.762 | [16] 0.858 | [17] 0.777 | [19] 0.879 | [21] 0.887 | [23] 0.776 | [24] 0.836 | [25] 0.733 | [27] 0.686 | [28] 0.827 | [29] 0.577 | [31] 0.774 | [32] 0.839 | [33] 0.83 | [35] 0.692 | [36] 0.729 | [37] 0.887 | [38] 0.89 | [39] 0.906 | [41] 0.859 | [43] 0.845 | [45] 0.859 | [47] 0.866 | [50] 0.841 | [52] 0.821 | [54] 0.894 | [55] 0.873 | [57] 0.825 | [58] 0.861 | [59] 0.899 | [60] 0.877 | [62] 0.748 | [63] 0.788 | [64] 0.708 | [67] 0.912 | [69] 0.89
active: [1] 0.877 | [2] 0.884 | [3] 0.89 | [6] 0.893 | [8] 0.909 | [9] 0.892 | [10] 0.873 | [12] 0.898 | [14] 0.867 | [18] 0.868 | [20] 0.885 | [22] 0.871 | [26] 0.667 | [30] 0.892 | [34] 0.878 | [40] 0.877 | [42] 0.758 | [44] 0.652 | [46] 0.88 | [48] 0.867 | [49] 0.895 | [51] 0.874 | [53] 0.866 | [56] 0.879 | [61] 0.891 | [65] 0.894 | [66] 0.691 | [68] 0.892 | [70] 0.866 | [71] 0.863

COc1cc(OC)c(/C=C2/C(=O)Nc3ccccc32)c(OC)c1
inactive: locus YAL013W, strain DEP1, stronger effect = lower value 1.01 | locus YAL040C, strain CLN3, stronger effect = lower value 0.983 | locus YCL061C, strain MRC1 (second series), stronger effect = lower value 1.01 | locus YDR150W, strain NUM1, stronger effect = lower value 1.01 | locus YDR363W, strain ESC2, stronger effect = lower value 0.984 | locus YER002W, strain NOP16, stronger effect = lower value 1.02 | locus YJR075W, strain HOC1, stronger effect = lower value 1.01 | locus YMR307W, strain GAS1, stronger effect = lower value 1.01 | locus YNL153C, strain GIM3, stronger effect = lower value 0.914 | locus YNL175C, strain NOP13, stronger effect = lower value 0.972 | locus YNL197C, strain WHI3, stronger effect = lower value 0.979 | locus YNL224C, strain SQS1, stronger effect = lower value 0.996 | locus YNL322C, strain KRE1, stronger effect = lower value 1 | locus YOR083W, strain WHI5 (second series), stronger effect = lower value 0.967

O=C1Nc2ccccc2/C1=C\c1c(Cl)cccc1Cl
active: [42] 0.845
inactive: [1] 0.966 | [2] 0.963 | [3] 0.973 | [4] 0.974 | [5] 0.972 | [6] 0.969 | [7] 0.975 | [8] 0.964 | [9] 0.974 | [10] 0.965 | [11] 0.951 | [12] 0.975 | [13] 0.958 | [14] 0.963 | [15] 0.939 | [16] 0.945 | [17] 0.945 | [18] 0.96 | [19] 0.961 | [20] 0.969 | [21] 0.976 | [22] 0.973 | [23] 0.945 | [24] 0.981 | [25] 0.909 | [26] 0.985 | [27] 0.901 | [28] 1.03 | [29] 0.918 | [30] 0.971 | [31] 0.894 | [32] 0.915 | [33] 0.946 | [34] 0.974 | [35] 0.95 | [36] 1.04 | [37] 0.944 | [38] 0.963 | [39] 0.938 | [40] 0.968 | [41] 1.01 | [43] 0.962 | [44] 0.928 | [45] 0.954 | [46] 0.968 | [47] 0.956 | [48] 0.965 | [49] 0.969 | [50] 0.941 | [51] 0.968 | [52] 0.989 | [53] 0.96 | [54] 0.967 | [55] 0.953 | [56] 0.963 | [57] 0.959 | [58] 0.959 | [59] 1.02 | [60] 0.953 | [61] 0.969 | [62] 0.939 | [63] 0.935 | [64] 0.926 | [65] 0.969 | [66] 0.905 | [67] 0.972 | [68] 0.954 | [69] 0.952 | [70] 0.946 | [71] 0.964
